Experimental data from PubChem BioAssay AID1159580 (chemical genetic matrix, 2015).
Among all 5,500 compounds or so, about 2,000 (36%) were called active. Inconclusive results (about 18%) are left out. Rule as the data show it: active = normalized growth mostly below about 0.91 (no sharp cut-off); inconclusive = no clear call, values can overlap the other calls; inactive = mostly above about 0.92. The list shows a part of the results.

Experiment: chemical genetic growth profiling, strain panel (AID 1159580);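 also: tested at 20 µM; growth read once vehicle control cultures reached saturation at 30 °C; 1 = growth at the plate median or of vehicle wells; lower values mean less growth of the strain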
Settings: growth OD

Measured: normalized growth

O=c1c(O)cc([C@H]2Oc3cc(O)cc(O)c3C[C@H]2O)cc2c([C@H]3Oc4cc(O)cc(O)c4C[C@H]3O)cc(O)c(O)c12
inactive: S. cerevisiae deletion strains, locus YJR066W, strain TOR1, active compounds read low 0.921 | S. cerevisiae deletion strains, locus YKL009W, strain mrt4, active compounds read low 1.09 | S. cerevisiae deletion strains, locus YKL068W, active compounds read low 1.01 | S. cerevisiae deletion strains, locus YKL160W, strain elf1, active compounds read low 1.01 | S. cerevisiae deletion strains, locus YKL190W, strain CNB1, active compounds read low 1.02 | S. cerevisiae deletion strains, locus YKR001C, strain vps1, active compounds read low 1.02 | S. cerevisiae deletion strains, locus YKR026C, strain gcn3, active compounds read low 0.987 | S. cerevisiae deletion strains, locus YKR091W, strain srl3, active compounds read low 1.03 | S. cerevisiae deletion strains, locus YLL001W, strain dnm1, active compounds read low 1.03 | S. cerevisiae deletion strains, locus YLL026W, active compounds read low 1.04 | S. cerevisiae deletion strains, locus YLL041C, strain sdh2, active compounds read low 1.03 | S. cerevisiae deletion strains, locus YLR027C, strain aat2, active compounds read low 1.02 | S. cerevisiae deletion strains, locus YLR039C, strain RIC1, active compounds read low 1.15 | S. cerevisiae deletion strains, locus YLR058C, strain SHM2, active compounds read low 1 | S. cerevisiae deletion strains, locus YLR102C, strain apc9, active compounds read low 1.02 | S. cerevisiae deletion strains, locus YLR113W, strain HOG1, active compounds read low 1.03 | S. cerevisiae deletion strains, locus YLR221C, strain rsa3, active compounds read low 1.03 | S. cerevisiae deletion strains, locus YLR258W, strain gsy2, active compounds read low 1.02 | S. cerevisiae deletion strains, locus YLR262C, strain YPT6 (second series), active compounds read low 1.06 | S. cerevisiae deletion strains, locus YLR262C, strain YPT6, active compounds read low 1.19 | S. cerevisiae deletion strains, locus YLR268W, strain sec22, active compounds read low 1.03 | S. cerevisiae deletion strains, locus YLR320W, strain mms22, active compounds read low 1.07 | S. cerevisiae deletion strains, locus YLR342W, strain FKS1 (second series), active compounds read low 1.01 | S. cerevisiae deletion strains, locus YLR342W, strain FKS1, active compounds read low 1.01 | S. cerevisiae deletion strains, locus YLR357W, strain rsc2, active compounds read low 0.989 | S. cerevisiae deletion strains, locus YLR370C, strain arc18, active compounds read low 1.01 | S. cerevisiae deletion strains, locus YLR371W, strain rom2, active compounds read low 0.977 | S. cerevisiae deletion strains, locus YLR384C, strain iki3, active compounds read low 1.03 | S. cerevisiae deletion strains, locus YLR418C, strain cdc73, active compounds read low 1.03 | S. cerevisiae deletion strains, locus YML016C, strain PPZ1, active compounds read low 1 | S. cerevisiae deletion strains, locus YML032C, strain rad52, active compounds read low 1.02 | S. cerevisiae deletion strains, locus YML120C, strain ndi1, active compounds read low 1.03 | S. cerevisiae deletion strains, locus YML124C, strain tub3, active compounds read low 1.02 | S. cerevisiae deletion strains, locus YMR058W, strain fet3, active compounds read low 0.955 | S. cerevisiae deletion strains, locus YMR078C, strain ctf18, active compounds read low 1.02 | S. cerevisiae deletion strains, locus YMR125W, strain sto1, active compounds read low 1.03 | S. cerevisiae deletion strains, locus YMR129W, active compounds read low 1.04 | S. cerevisiae deletion strains, locus YMR205C, strain PFK2, active compounds read low 1.09 | S. cerevisiae deletion strains, locus YMR223W, strain ubp8, active compounds read low 1 | S. cerevisiae deletion strains, locus YMR231W, strain pep5, active compounds read low 1.02 | S. cerevisiae deletion strains, locus YMR263W, strain SAP30, active compounds read low 1.03 | S. cerevisiae deletion strains, locus YMR307W, strain GAS1, active compounds read low 0.915 | S. cerevisiae deletion strains, locus YNL067W, strain RPL9B, active compounds read low 1.02 | S. cerevisiae deletion strains, locus YNL071W, strain lat1, active compounds read low 1.05 | S. cerevisiae deletion strains, locus YNL183C, strain NPR1, active compounds read low 0.95 | S. cerevisiae deletion strains, locus YNL209W, strain ssb2, active compounds read low 0.996 | S. cerevisiae deletion strains, locus YNL233W, strain BNI4, active compounds read low 1.04 | S. cerevisiae deletion strains, locus YNL248C, strain rpa49, active compounds read low 0.999 | S. cerevisiae deletion strains, locus YNL250W, strain rad50, active compounds read low 1.05 | S. cerevisiae deletion strains, locus YNL271C, strain bni1, active compounds read low 1 | S. cerevisiae deletion strains, locus YNL298W, strain CLA4, active compounds read low 1.02 | S. cerevisiae deletion strains, locus YNL307C, strain MCK1, active compounds read low 1.02 | S. cerevisiae deletion strains, locus YNL322C, strain KRE1 (second series), active compounds read low 1.07 | S. cerevisiae deletion strains, locus YNL322C, strain KRE1, active compounds read low 1.01 | S. cerevisiae deletion strains, locus YNR049C, strain mso1, active compounds read low 1.04 | S. cerevisiae deletion strains, locus YNR052C, strain pop2, active compounds read low 0.963 | S. cerevisiae deletion strains, locus YOL006C, strain TOP1, active compounds read low 1.03 | S. cerevisiae deletion strains, locus YOL012C, strain htz1 1.21 | S. cerevisiae deletion strains, locus YOL147C, strain pex11, active compounds read low 1.01 | S. cerevisiae deletion strains, locus YOR001W, strain rrp6, active compounds read low 1.03 | S. cerevisiae deletion strains, locus YOR061W, strain CKA2, active compounds read low 1.02 | S. cerevisiae deletion strains, locus YOR069W, strain VPS5, active compounds read low 1 | S. cerevisiae deletion strains, locus YOR070C, strain gyp1, active compounds read low 1.01 | S. cerevisiae deletion strains, locus YOR080W, strain dia2, active compounds read low 1.06 | S. cerevisiae deletion strains, locus YOR083W, strain WHI5, active compounds read low 1.01 | S. cerevisiae deletion strains, locus YOR106W, strain vam3, active compounds read low 1.04 | S. cerevisiae deletion strains, locus YOR136W, strain idh2, active compounds read low 1.02 | S. cerevisiae deletion strains, locus YOR144C, strain elg1, active compounds read low 1.02 | S. cerevisiae deletion strains, locus YOR184W, strain ser1, active compounds read low 1.06 | S. cerevisiae deletion strains, locus YOR231W, strain MKK1, active compounds read low 1.01 | S. cerevisiae deletion strains, locus YOR265W, strain rbl2, active compounds read low 1.03 | S. cerevisiae deletion strains, locus YOR270C, strain vph1, active compounds read low 1.14 | S. cerevisiae deletion strains, locus YOR290C, strain snf2, active compounds read low 1.01 | S. cerevisiae deletion strains, locus YOR316C, strain cot1, active compounds read low 1.01 | S. cerevisiae deletion strains, locus YPL051W, strain arl3, active compounds read low 1.02 | S. cerevisiae deletion strains, locus YPL078C, strain atp4, active compounds read low 1.01 | S. cerevisiae deletion strains, locus YPL106C, strain sse1, active compounds read low 1 | S. cerevisiae deletion strains, locus YPL240C, strain hsp82, active compounds read low 1.04 | S. cerevisiae deletion strains, locus YPL256C, strain CLN2, active compounds read low 0.992 | S. cerevisiae deletion strains, locus YPR119W, strain clb2, active compounds read low 1.03 | S. cerevisiae deletion strains, locus YPR141C, strain kar3, active compounds read low 0.993 | S. cerevisiae deletion strains, locus YPR163C, strain tif3, active compounds read low 1.01 | S. cerevisiae deletion strains, locus YPR167C, strain met16, active compounds read low 1.02 | S. cerevisiae deletion strains, strain wtn01, active compounds read low 1.03 | S. cerevisiae strains, strain wild type, active compounds read low 0.998
